Rows were chosen to be rich in hits. Some 4.5% of all compounds tested hit in one or more screens of this group.
PrP 5UTR inh = inhibition of PrP 5' UTR reporter expression | cell-based PrP 5' UTR mRNA reporter, plate reader | inhibition, % (concentration not given with the values) | 0.35% of 340,000 active | AID 488862, 2010; in the data active = inhibition above about 52%
FBA Mtb inh = Mtb FBA enzyme inhibitors, primary screen, biochemical, fluorescence, strain H37Rv | 2.3% of 360,000 active | purified M. tuberculosis FBA, fluorescence read-out | inhibition, % at 1 µM | AID 588726, 2011 | Fructose-bisphosphate aldolase (Mycobacterium tuberculosis (strain ATCC 25618 / H37Rv)), …; in the data active = inhibition above about 27%
Target sequence (P9WQA3 whole entry, looked up): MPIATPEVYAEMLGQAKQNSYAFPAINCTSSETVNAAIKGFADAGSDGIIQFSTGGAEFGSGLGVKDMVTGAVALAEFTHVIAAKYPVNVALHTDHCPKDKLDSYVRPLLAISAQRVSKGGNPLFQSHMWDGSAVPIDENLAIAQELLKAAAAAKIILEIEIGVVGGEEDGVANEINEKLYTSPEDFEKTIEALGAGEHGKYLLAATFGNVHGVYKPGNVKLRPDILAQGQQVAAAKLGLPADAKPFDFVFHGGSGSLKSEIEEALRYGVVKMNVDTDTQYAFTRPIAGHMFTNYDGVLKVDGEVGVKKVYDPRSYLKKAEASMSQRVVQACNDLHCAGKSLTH
PrPC surface inh = inhibitors of human cell surface prion protein PrPC, primary screen, cell-based, TR-FRET. 0.43% of 370,000 active. TR-FRET read-out. Major prion protein (Homo sapiens), P04156. inhibition, % at 13.8 µM; in the data active = inhibition above about 24%
GDH-TPI counter = GDH-TPI coupling enzyme inhibitors, primary screen, artefact control for M. tuberculosis FBA inhibitor project, biochemical, absorbance, full deck; GDH-TPI coupled enzyme counterscreen, NADH absorbance; 1.2% of 360,000 active; inhibition, % at 4.8 µM; in the data active = inhibition above about 30%
PfHsp40 yeast = rescue of yeast from PfHsp40 toxicity, primary screen, S. cerevisiae, ATP luminescence; S. cerevisiae expressing PfHsp40, growth rescue; growth rescue, % at 12.5 µM; 0.68% of 340,000 active; in the data active = growth rescue above about 28%, passing the limit was not always enough;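 note: yeast W303a lacking pdr1 and pdr3 grown in galactose medium; growth measured after three days at 30 °C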
BJeLR lethal = MLPCN primary cell-based screen for lethality selective to Ras in HRASV12 cells. BJeLR (HRASV12) viability, CellTiter-Glo ATP luminescence, 48 h. inhibition, % (no concentration beside the values). 0.17% of 300,000 active. AID 1554, 2009; in the data active = inhibition above about 50%
Hits are given with their value; - = inactive; . = no result given; + = active, no number.

SMILES	PrP 5UTR inh	FBA Mtb inh	PrPC surface inh	GDH-TPI counter	PfHsp40 yeast	BJeLR lethal
COc1ccc(-n2c(SCC(=O)Nc3ccc(S(=O)(=O)Nc4nccs4)cc3)nnc2-c2ccccc2)cc1	.	.	-	.	.	.
CCCc1ccc(OCc2ccccc2)c2c(=O)cc(C(=O)OCC)oc12	-	-	-	-	-	-
COc1cccc(-c2c(C(=O)N/N=C/c3ccco3)nnn2-c2nonc2N)c1	-	-	-	33.0	-	-
O=c1c2nncn2c2cc(C(F)(F)F)ccc2n1CCNc1ncc(C(F)(F)F)cc1Cl	-	-	-	-	-	-
O=c1[nH]c(/C=C\c2ccc(O)cc2)nc(O)c1[N+](=O)[O-]	-	-	-	41	-	-
CN1CCc2c(sc3nc(SCC(N)=O)n(-c4ccc(Cl)cc4)c(=O)c23)C1	-	-	-	32	-	-
Cc1ccc(S(=O)(=O)Nc2ccccc2C(C(=O)OC(C)(C)C)C(=O)OC(C)(C)C)cc1	.	.	-	.	.	.
Cc1cc(C[n+]2cc(Br)ccc2N)c2ncccc2c1	-	-	-	-	-	-
C[C@H]1[C@H](OC(=O)CCC(=O)NCc2ccc(C(=O)O)cc2)O[C@@H]2O[C@@]3(C)CC[C@H]4[C@H](C)CC[C@@H]1C24OO3	-	-	.	-	188	-
N/C(=N\N=C\c1ccco1)SC1CC(=O)N(c2ccccc2)C1=O (stereo unspecified)	-	-	-	-	-	-
CCN(CC)S(=O)(=O)c1ccc(N=N/C(C(C)=O)=C(/C)O)cc1	-	-	-	40	-	-
O=C(NCc1ccccn1)c1ccc(=O)oc1	-	-	-	38	-	-
C=CCNC(=O)/C(=C/c1ccco1)NC(=O)c1ccc(Br)o1	-	-	-	-	-	-
CCN(CC)CCCNc1cc(C)c(C#N)c2nc3ccccc3n12	.	116	-	-	.	.
Cc1ccc(S(=O)(=O)Nc2nc3ccccc3nc2NCC2CCCO2)cc1 (stereo unspecified)	-	-	-	-	-	-
CC(/C=N/Nc1nnc(C)c(=O)[nH]1)=C\c1ccccc1	-	-	-	32	-	-
CC(C)(O)[C@H]1Cc2cc3ccc(=O)oc3cc2O1	-	+	-	-	-	-
Cc1ccc(-c2cc(-c3ccccc3)[nH]c(=S)c2C#N)cc1	-	-	-	-	-	-
CC(C)[C@H](NC(=O)[C@@H]1CCCN1)C(=O)N1CCC2CCN(S(=O)(=O)c3ccccc3)CC21 (stereo partly specified)	.	.	-	.	.	.
Nc1ccc(CCc2nc3ccccc3o2)cc1	-	-	-	-	-	-
O=C1COc2ccc(C(=O)COC(=O)Cc3c(F)cccc3Cl)cc2N1	-	-	-	-	-	.
Cc1c(CC(=O)NCCCC(=O)O)c(=O)oc2cc3c(cc12)CCC(C)(C)O3	-	+	-	-	-	-
N#C/C(=C\c1cccs1)C(=O)NCc1cccnc1	-	-	-	35.8	-	-
S=C(NCCc1ccc(Cl)cc1)Nc1ccc(Cl)cc1Cl	-	-	-	-	70	-
O=C(/C=C\c1ccco1)Nc1cc([N+](=O)[O-])ccc1F	-	-	-	-	-	62
SMILES	PrP 5UTR inh	FBA Mtb inh	PrPC surface inh	GDH-TPI counter	PfHsp40 yeast	BJeLR lethal
COc1ccc(N=C(N)NC(=O)OCc2ccccc2)cc1	.	.	-	.	.	.
Oc1ccc(/C=N/Nc2ccccc2)cc1	-	-	-	-	-	-
CCn1c(Cc2cccs2)nnc1SCC(=O)Nc1ccc(Cl)cc1C	.	.	-	.	.	.
Nc1nc2ccccc2n1/N=C/c1ccc2c(c1)OCO2	.	-	-	49	.	-
O=C1CC(C(=O)O)S/C(=N\N=C\c2ccc(Br)cc2)N1 (stereo unspecified)	-	-	-	66	-	-
COc1ccc(/C=N/NC(=O)c2c(C)nc3ccc(Cl)cn23)cc1OC	-	-	-	-	-	-
Cc1cc(=O)[nH]c2c(C)c(N)ccc12	-	+	-	-	-	-
CCc1ccc([C@H]2[C@@H]3C(=O)C[C@@H]4C(=O)NC(=O)[C@@H]4[C@@H]3CN2S(=O)(=O)c2ccc(C)cc2)cc1	.	-	-	.	.	.
ClC1(Cl)CC1Cn1c(C2CC2)nc2ccccc21 (stereo unspecified)	-	-	-	-	-	-
CCn1c(C)cs/c1=N\S(=O)(=O)c1ccccc1	-	-	-	-	-	-
O=C1C=CC2(O[C@H](c3ccccc3)[C@@H](c3ccccc3)O2)[C@H](Sc2ccccc2O)C1	-	-	89	-	-	.
O=C(CSc1ccc(-c2ccccn2)nn1)c1ccc([N+](=O)[O-])cc1	-	-	-	-	94.6	-
COc1cnn(-c2ccc(C)cc2)c(=O)c1Br	-	-	-	-	-	-
CCOC(=O)c1cccc(NC(=O)CN(C)S(=O)(=O)c2ccc(Cl)s2)c1	.	.	-	.	.	.
CN(CC#CC1=CCCCC1)/C(N)=N/C(=O)OCc1ccccc1	.	.	-	.	.	.
CCOC(=O)c1nc2nc(-c3cccs3)cc(C(F)(F)F)n2n1	-	113.6	-	-	-	-
COC(=O)C1CN(C2CC2)CCS(=O)(=O)N1Cc1cn(Cc2ccc(Cl)cc2)nn1 (stereo unspecified)	.	.	-	.	.	.
O=C(Cc1ccc(-c2ccccc2)cc1)Nc1ccccn1	-	-	-	-	-	-
COc1ccccc1Oc1coc2cc(OCC(N)=O)ccc2c1=O	-	-	-	-	-	-
CCN(CC)c1ccc(/C=N/NC(=O)c2ccoc2C)c(O)c1	-	-	-	37	-	-
CCOC(=O)CNC(=O)c1ccccc1Br	-	+	-	-	-	-
Cc1ccsc1/C=N/NC(=O)c1nnn(-c2nonc2N)c1C	-	-	-	31.3	-	-
CC1(C(=O)Nc2ccc(Cl)c(Cl)c2)CCN1CCc1ccccc1 (stereo unspecified)	.	-	-	-	.	.
COc1ccc(/C=C/C(=O)O)cc1	-	-	-	-	-	.
CC(=O)Oc1ccc2c(C)cc(=O)oc2c1	-	+	-	-	-	-
SMILES	PrP 5UTR inh	FBA Mtb inh	PrPC surface inh	GDH-TPI counter	PfHsp40 yeast	BJeLR lethal
CCc1sc(C(=O)Nc2ccccc2N2CCOCC2)cc1C	-	-	-	-	107	-
CCCC1(c2ccccc2)NC(=O)N(CC(=O)N2CC(=O)Nc3ccccc32)C1=O (stereo unspecified)	-	-	-	-	-	.
Cc1ccc(NC(=O)CCS(=O)(=O)c2ccccc2)cc1S(=O)(=O)N1CCCCCC1	-	-	-	-	-	.
CCOC(=O)c1c(C)[nH]c(C(=O)OCC(=O)c2c(N)n(C)c(=O)n(C)c2=O)c1C	.	.	.	.	.	-
COC(=O)c1cccc(OCC(C)CN2CCC(C(O)(c3ccccc3)c3ccccc3)CC2)c1 (stereo unspecified)	.	.	-	.	.	.
CCOC(=O)c1c(C)[nH]c(C(=O)N/N=C/c2cccc(OC)c2)c1C	-	-	-	-	-	-
O=C1c2ccccc2NC(c2ccc([N+](=O)[O-])cc2)N1O (stereo unspecified)	-	-	-	-	37	-

High-throughput results from PubChem.
